CHO-K1 Ca PAM: M1 PAM counterscreen hit in parental CHO-K1 cells | ATP EC20, Fluo-8 calcium fluorescence; 0% at ATP EC20, 100% at ATP max | activation, % at 3 µM | 360,000 tested, 0.02% active | AID 602247;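 active means activation above the run cutoff, the mean activation of all test compounds plus 3 SD, cut at about 40% in these data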;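 further: peak over basal fluorescence ratio in a 140 s read after ATP addition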
CHRM1 agonist: human M1 muscarinic receptor agonism. P11229. CHO-K1 hM1, Fluo-8 calcium fluorescence, agonist mode; 0% DMSO, 100% acetylcholine EC100. activation, % at 3 µM. 360,000 tested, 0.33% active;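 active means activation above the run's mean compound activation plus 3 SD, cut at about 16% in these data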;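 further: peak over basal fluorescence ratio within a 140 s kinetic read after compound addition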
Target sequence (P11229 whole entry, looked up): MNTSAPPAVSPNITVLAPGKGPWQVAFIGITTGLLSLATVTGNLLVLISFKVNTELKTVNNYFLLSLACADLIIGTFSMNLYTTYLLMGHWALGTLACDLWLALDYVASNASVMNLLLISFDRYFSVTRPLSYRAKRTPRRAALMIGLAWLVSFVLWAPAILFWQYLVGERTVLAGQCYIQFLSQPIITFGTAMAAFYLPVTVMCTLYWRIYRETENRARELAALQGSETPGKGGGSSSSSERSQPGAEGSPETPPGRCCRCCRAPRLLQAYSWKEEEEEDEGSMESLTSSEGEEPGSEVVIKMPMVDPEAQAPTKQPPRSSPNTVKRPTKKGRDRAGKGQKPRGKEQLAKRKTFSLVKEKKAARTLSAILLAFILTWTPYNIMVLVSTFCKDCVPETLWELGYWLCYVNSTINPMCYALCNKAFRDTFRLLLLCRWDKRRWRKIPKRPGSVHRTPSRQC
M1 antag: blocks human M1 muscarinic receptor | 360,000 tested, 1.3% active | AID 588852 | CHO-K1 hM1, Fluo-8 calcium fluorescence, ACh EC80 antagonist | P11229 | inhibition, % at 3 µM;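 active means percent inhibition above its own plate's cutoff, namely the mean of that plate's compound wells plus 3 SD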;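 further: peak over basal fluorescence ratio during 140 s after agonist addition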
CHO-K1 Ca ag: nonselective activator or artifact in parental CHO-K1 cells; Fluo-8 calcium fluorescence; scaled to maximal ATP response, vehicle zero; activation, % at 3 µM; 360,000 tested, 0.48% active; in the data active means activation above about 15%;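 further: untransfected CHO-K1 host cells lacking M1 receptor as counterscreen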
M1 PAM: potentiates human M1 receptor response to acetylcholine | activation, % at 3 µM | AID 588819 | 360,000 tested, 0.088% active | CHO-K1 hM1, Fluo-8 calcium fluorescence, ACh EC20; 0% = ACh EC20, 100% = maximal ACh | P11229; in the data active means activation above about 19%, passing the limit was not always enough
CHO-K1 Ca antag: nonselective inhibitor or artifact in parental CHO-K1 cells; ATP-induced calcium, Fluo-8 fluorescence; inhibition, % at 3 µM; 360,000 tested, 0.6% active; AID 602250;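 active means inhibition above a per-plate cutoff, the plate's mean sample inhibition plus 3 SD, cut at about 24% in these data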
Hits are given with their value; 0 = inactive; - = no result shown; ! = not active in a repeat. In the library only some 2.3% were active in any assay of this set; here they are far more common.

SMILES | CHO-K1 Ca PAM | CHRM1 agonist | M1 antag | CHO-K1 Ca ag | M1 PAM | CHO-K1 Ca antag
COc1ccc(S(=O)(=O)NCCC(=O)OCc2cc(=O)oc3cc(C)ccc23)cc1[N+](=O)[O-] | 0 | 0 | 48 | 0 | 0 | 34
COC(=O)c1ccc(CSc2ccc3nnc(-c4cccc(F)c4)n3n2)o1 | 0 | 0 | 38 | 0 | 0 | 0
COc1ccc(Nc2ncc(C(=O)N3CCN(Cc4ccccc4)CC3)c3ccccc23)cc1 | 0 | 0 | 32 | 0 | 0 | 0
O=C(/C(N=Nc1cccc([N+](=O)[O-])c1)=C(/O)c1ccc(Br)cc1)C(F)(F)F | 0 | 0 | 47.7 | 0 | 0 | 0
O=C(Nc1nnc(C(F)(F)F)s1)c1ccc(Br)s1 | 0 | 0 | 28.4 | 0 | 0 | 0
Cc1ccc(-c2csc(=Nc3cccnc3)n2CCCN2CCCC2=O)cc1C | 0 | 0 | 0 | 0 | 0 | 0
Cc1ccc(COc2ccsc2C(=O)O)cc1 | 0 | 0 | 0 | 15 | 0 | 0
CCN1/C(=C/C(C)=C/c2sc3ccccc3[n+]2CC)Sc2ccccc21 | 0 | 0 | 48 | 20! | 0 | 34
CCOC(=O)c1cc(CC)sc1NC(=O)c1cc(OC)c(OC)c(OC)c1 | 0 | 0 | 0 | 0 | 0 | 31.9
CCCSc1nnc(NC(=O)Nc2ccc(F)cc2)s1 | 0 | 0 | 0 | 0 | 0 | 24.1
CC1CCN(C(=O)COC(=O)Cn2cnc3ccccc32)CC1 | 0 | 0 | 0 | 0 | 0 | 0
CN(Cc1ccc(Cl)cc1Cl)C(=O)C1CSC2(C)CCC(=O)N12 (centres undefined) | 0 | 0 | 0 | 0 | 0 | 0
O=C1c2cccc3c(O)ccc(c23)C(=O)N1Cc1ccco1 | 0 | 68 | 30 | 65 | 0 | 26
O=C(c1ccc(S(=O)(=O)Nc2ccccc2F)cc1)N1CCN(c2ccccn2)CC1 | 0 | 0 | 51.5 | 0 | 0 | 0
O=C(NCCc1ccc(Cl)cc1Cl)C1=CC=CN2CCS(=O)(=O)N=C12 | 0 | 0 | 0 | 0 | 0 | 0
CC(=O)c1ccc(NC(=O)c2ccc(S(=O)(=O)N3CCCC3)cc2)cc1 | 0 | 0 | 0 | 0 | 0 | 0
CCCCN(C)CCNC(=O)CN1C(=O)CSc2ccc(S(=O)(=O)N3CCOCC3)cc21 | 0 | 0 | 42.5 | 0 | 0 | 0
CC(C)(C)Cc1c(-c2ccc(F)cc2)nc2ccc(Br)cn12 | 0 | 0 | 0 | 0 | 0 | 0
Cc1cc(C(=O)CSc2nc3ccccc3[nH]2)c(C)n1CC1CCCO1 (centres undefined) | 0 | 0 | 76.0 | 19.6 | 0 | 57.7
Cc1ccc(SCCN2CCN(CCc3ccccc3)CCC2=O)cc1 | 0 | 0 | 0 | 0 | 0 | 0
Cc1nc2c(OCc3ccc(C(F)(F)F)cc3)cccn2c1N(C)Cc1cccs1 | 0 | 0 | 0 | 0 | 0 | 0
O=C(Nc1cccc(F)c1)Nc1cccc(Cl)c1 | 0 | 0 | 42.6 | 16.5 | 0 | 30.4
CN1CCN(C2=CC3=CC(=C(C#N)C#N)CCC3CC2)CC1 (centres undefined) | 0 | 896.4 | 103.0 | 522.4 | 0 | 85.2
Cc1cccc(N2C(=O)c3cccc4c(N(C)CCO)ccc(c34)C2=O)c1 | 0 | 23 | 0 | 20 | 0 | 0
ClN=C1C=CC=CC1=NCl | 0 | 0 | 0 | 0 | 0 | 34.5
SMILES | CHO-K1 Ca PAM | CHRM1 agonist | M1 antag | CHO-K1 Ca ag | M1 PAM | CHO-K1 Ca antag
CN(CC(=O)NCc1ccc(F)cc1)CC(=O)Nc1ccc(Cl)c(C(F)(F)F)c1 | 0 | 16 | 0 | 0 | 0 | 0
Cc1ccccc1Nc1ccc([N+](=O)[O-])cn1 | 0 | 0 | 0 | 0 | 0 | 0
Cn1c(CC(=O)Nc2ccccc2F)nnc1SCC(=O)Nc1ccccc1Br | 0 | 0 | 0 | 0 | 0 | 0
O=C(COC(=O)c1ccc[n+]([O-])c1)Nc1ccc(Cl)cc1[N+](=O)[O-] | 0 | 0 | 0 | 0 | 0 | 0
O=C(Nc1ccc(N2CCN(C(=O)c3ccccc3)CC2)c(Cl)c1)c1ccco1 | 0 | 0 | 0 | 0 | 0 | 0
Fc1ccc(-c2nc3c(Cl)cc(C(F)(F)F)cn3c2Cc2cccc(Cl)c2)cc1 | 0 | - | - | 0 | - | 33
O=[N+]([O-])c1ccccc1S(=O)(=O)N1CCN(C2CCN(Cc3ccccc3)CC2)CC1 | 0 | 0 | 54 | 0 | 0 | 0
NC(=O)c1c(NC(=O)CN2CCOCC2)sc2c1CCC2 | 0 | 18.1 | 0 | 0 | 24.8 | 0
Cc1ccc(C)n1-c1ccc(C(=O)NN)cc1 | 0 | 0 | 0 | 0 | 0 | 0
CC(C)CC1Nc2ncnc(N3CCN(c4ccccn4)CC3)c2N(Cc2ccc(Br)cc2)C1=O (centres undefined) | 0 | 0 | 40! | 0 | 0 | 0
CC1CCCCN1CCNC(=O)c1ccc2c(=O)n(Cc3ccc(Cl)cc3)c(=S)[nH]c2c1 (centres undefined) | 0 | 0 | 0 | 0 | 0 | 0
CN(CCOc1ccccc1)C(=O)C1CCC(=O)N(CCN2CCOCC2)C1 (centres undefined) | 0 | 0 | 0 | 0 | 0 | 0
CC1=NNC(=O)/C1=C\c1cn(-c2ccccc2)nc1-c1cccs1 | 0 | 0 | 33.6 | 0 | 0 | 30.6
CCn1ccnc1CN(C)C(=O)CCc1nnc(CCCc2ccccc2)o1 | 0 | 0 | 0 | 0 | 0 | 24.0
CC(=O)c1c(C)n(CC(=O)NCc2ccco2)c2ccccc12 | 0 | 0 | 35.0 | 0 | 0 | 0
Nc1cccc(N2C(=O)c3cccc4c(N)ccc(c34)C2=O)c1 | 0 | 45 | 0 | 15 | 0 | 0
CC(C)(C)Nc1nc2nonc2nc1NC(C)(C)C | 0 | 0 | 0 | 16 | 0 | 0
CCOC(=O)C1CCCN(C(=O)COc2ccc(C(=O)c3ccccc3)cc2)C1 (centres undefined) | 0 | 0 | 0 | 0 | 0 | 0
COc1ccc(C(=O)NC2CCCc3ccccc32)c(OC)c1OC (centres undefined) | 0 | 0 | 0 | 0 | 0 | 0
CCN1C(=O)c2cccc3c(Cl)ccc(c23)C1=O | 0 | 0 | 0 | 0 | 0 | 0
O=C(Nc1ccc(-c2nc3cccnc3s2)cc1)c1cccnc1Cl | 0 | 0 | 0 | 0 | 0 | 0
Cc1ccc(Cn2nc(C)c(C(=O)NCC(c3ccc(F)cc3)N3CCOCC3)c2Cl)cc1 (centres undefined) | 0 | 0 | 0 | 0 | 0 | 0
CC1CC(C)(C)CC2(C1)NC(=O)N(CC(=O)N1CCN(S(=O)(=O)c3cccc(Cl)c3Cl)CC1)C2=O (centres undefined) | 0 | 0 | 45 | 0 | 0 | 0
CC1CN(/C=C/C=O)C(C)CC1OC(=O)c1ccccc1 (centres undefined) | 0 | 0 | 0 | 0 | 0 | 0
O=C(O)c1cccc(Nc2nc(-c3ccc([N+](=O)[O-])cc3)nc3ccccc23)c1 | 0 | 0 | 0 | 0 | 0 | 0

Source: PubChem (The Scripps Research Institute Molecular Screening Center)
